Source: PubChem BioAssay
The list is not random: actives were taken first. Their share in the collection is about 5.4%.
ALOX15B inhib – 15-hLO-2 (ALOX15B) enzyme inhibition. O15296. purified 15hLO-2, xylenol orange hydroperoxide absorbance. Potency, µM (highest dose often 57.1 µM), for the others: at the highest dose activity change, negative = inhibition, actives largely listed as inhibitors. 110,000 tested, 0.56% active. AID 881; also: potency is read from the fitted curve at half-maximal effect; nearly all actives have a fitted effect of over 60% in size
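Purified human 15hLO-2 (50 nM final) preincubated with compounds 15 min at room temperature in 25 mM Hepes pH 7.5, 0.01% Triton X-100, then 45 uM arachidonic acid added for 90 min; hydroperoxide detected via ferrous/xylenol orange, 573/405 nm absorbance ratio.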
HPGD block – blocks human HPGD enzyme activity | 150,000 tested, 4.3% active | Potency, µM, for the others: at the top dose activity change, negative = inhibition, actives largely listed as inhibitors | P15428 | purified HPGD, NADH fluorescence kinetic, PGE2 substrate; active = well fitted inhibition curve with a large enough effect, not every such curve was filed as active; inconclusive = small, poorly fitted or top-dose-only effect, or another doubt; inactive = no such curve, though single readings can be large or run the other way; also: potency is read from the fitted curve at half-maximal effect
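20 nM HPGD preincubated 15 min at room temperature with compound in 50 mM Tris-HCl pH 8, 0.01% Tween 20. Started with 1 mM NAD+ and 30 uM prostaglandin E2; NADH fluorescence (360/450 nm) read 5 times over 30-s intervals, last minus first.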
12-hLO inh – inhibitors of human 12-lipoxygenase (ALOX12) | purified 12-hLO, xylenol orange hydroperoxide absorbance | Potency, µM (highest dose often 57.1 µM), for the others: at the highest dose activity change, negative = inhibition, actives largely listed as inhibitors | 150,000 tested, 0.12% active; also: potency is read from the fitted curve at half-maximal effect; nearly all actives have a fitted effect of over 55% in size
Target sequence (P18054 whole entry, looked up): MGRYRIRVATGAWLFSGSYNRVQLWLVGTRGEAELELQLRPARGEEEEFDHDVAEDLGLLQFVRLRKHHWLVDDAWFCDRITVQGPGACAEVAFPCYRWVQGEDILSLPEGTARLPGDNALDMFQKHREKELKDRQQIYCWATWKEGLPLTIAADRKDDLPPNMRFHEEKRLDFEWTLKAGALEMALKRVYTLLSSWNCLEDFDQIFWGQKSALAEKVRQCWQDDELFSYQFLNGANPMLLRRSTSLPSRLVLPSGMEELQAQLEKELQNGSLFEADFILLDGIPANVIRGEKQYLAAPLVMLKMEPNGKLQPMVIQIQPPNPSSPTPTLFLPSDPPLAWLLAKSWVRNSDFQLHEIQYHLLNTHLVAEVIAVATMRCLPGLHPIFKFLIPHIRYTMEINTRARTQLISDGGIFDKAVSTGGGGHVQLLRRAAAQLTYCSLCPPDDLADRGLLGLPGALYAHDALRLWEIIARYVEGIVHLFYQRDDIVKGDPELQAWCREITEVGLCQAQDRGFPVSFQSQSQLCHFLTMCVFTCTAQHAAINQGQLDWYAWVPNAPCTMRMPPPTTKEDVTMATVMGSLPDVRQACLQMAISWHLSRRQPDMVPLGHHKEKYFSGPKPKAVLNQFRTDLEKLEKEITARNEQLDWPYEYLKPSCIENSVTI
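Hydroperoxide formation by human 12-lipoxygenase from 40 uM arachidonic acid was followed colorimetrically via ferric-xylenol orange complex, using the 573/405 nm absorbance ratio. Enzyme concentration was 150 nM, with 30 min reaction at room temperature.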
PNC assembly inh – perinucleolar compartment assembly inhibition | activity change (PNC), negative = inhibition, % at 10 µM | 140,000 tested, 3.1% active | PC3M PTB-GFP, PNC prevalence imaging, 16 h; hits give low values | AID 2417;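 active = readout at or below -70, meaning at least 70% loss of cells showing the perinucleolar compartment, a nuclear body marking cancer cells; inconclusive = readout between -30 and a set limit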;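 also: plate controls were DMSO wells for no effect and camptothecin positive control wells for full effect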
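Compounds are pinned in duplicate onto adhered PC3M cells stably expressing GFP-tagged PTB and incubated 16 h at 37 C. Cells are then fixed, nuclei stained with Hoechst, and PNC-positive cells counted.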
IMPase cell inh – membrane-permeable compound that blocks inositol monophosphatase. P97697. CHO-M1 cells, IP1 accumulation, HTRF TR-FRET ratio. inhibition (IP1 accumulation), % at 46.1 µM. 120,000 tested, under 10 active; active = well fitted curve in the direction sought with a large enough effect in the signal ratio, not every such curve was filed as active; inconclusive = small, poorly fitted or top-dose-only effect, or a change in a side signal; inactive = no such curve, though single readings can be large or run the other way; the % refers to the signal ratio;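 also: cells stimulated with carbachol in lithium chloride buffer; plate controls were DMSO basal wells for no effect and reference inhibitor wells for full effect; higher means more IMPase inhibition seen as more IP1 and lower FRET ratio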
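Seeded CHO-M1 cells were dosed with compound at up to 46 uM, stimulated with carbachol for 30 min, then lysed in IP-One detection reagents. Higher IP1 lowers the TR-FRET signal.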
IMPase Li inh – membrane-permeable IMPase blocker, potentiated with lithium; CHO-M1 cells, IP1 TR-FRET (IP-One), carbachol + lithium; 210,000 tested, 0.35% active; Potency, µM (series often up to 59.4 µM), inactives show at the highest dose activity, negative = IMPase inhibition, actives largely listed as inhibitors;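 also: IP1 builds up when IMPase is blocked and the TR-FRET signal falls; potency is read from the fitted curve at half-maximal effect; plate controls were basal vehicle for no effect and high inhibitor control for full effect; nearly all actives have a fitted effect of over 50% in size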
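CHO-M1, 2000 cells/well, 16–30 h culture; cpd + low Li+, 30 min 37C; lysis with d2-IP1/Eu-anti-IP1 Ab, 10 min RT; TR-FRET 665/620 ratio and 620 channel; AC50 via Hill.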
* hit, by the source's call; ? = inconclusive; / = not tested or not shown; ! = repeats disagree; [ ] = remark or other dose. Unless noted, calls follow the shape of the dose curve; as a rule, active = well fitted curve in the direction sought with a large enough effect; inconclusive = small, poorly fitted or top-dose-only effect, or another doubt; inactive = no such curve, though single readings can be large; an effect the other way counts as inactive or inconclusive. Unless noted, % is scaled to controls: 0 for no effect and ±100 for the full control effect.

SMILES	ALOX15B inhib	HPGD block	12-hLO inh	PNC assembly inh	IMPase cell inh	IMPase Li inh
Cc1ccc(C(=O)NC(O)C(Cl)(Cl)Cl)cc1 (stereo unspecified)	/	14µM*	3%	?	-4	0%
O=C(Nc1ccc(OC(=O)N2CCCC2)cc1)N1CCOCC1	/	-9%	-13%	-100*	5	0%
CCOc1ccc(-c2nc3ccc(-c4nc5ccc(N6CCN(C)CC6)cc5[nH]4)cc3[nH]2)cc1	/	/	/	/	/	13µM*
C1C[C@@H]2CN(CCCN3CCOCC3)[C@@H](C1)O2	-5%[11.4 µM]	-4%	-4%[11.4 µM]	/	/	-5%
CCCOC(=O)[C@@H]1[C@@H](C(=O)O)[C@H]2CC[C@@H]1O2	-5%[11.4 µM]	-1%	0%[11.4 µM]	/	/	-4%
COc1ccc(-c2noc(CN3C(=O)c4ccccc4C3=O)n2)cc1	-3%	20µM*	1%	?	-1	24%[38.3 µM]
COc1ccc(Cc2nccc3cc(OC)c(OC)cc23)cc1OC	-4%	14µM*!	?	16	9	23%
CCOC(=O)C1OC1(C)c1ccccc1 (stereo unspecified)	6%	-6%	-2%	/	/	-13%
COC(=O)c1c(C)ccc2c(O)c3c(cc12)C(=O)c1c2c(cc(O)c1C3=O)[C@@]1(C)O[C@@](C)(O2)[C@@H](O)[C@H](N(C)C)[C@H]1O	-4%[11.4 µM]	?	-4%[11.4 µM]	/	/	12%
Cc1ccc(N2C(=O)CC(=O)NC2=O)cc1	8%	4%	-15%	13	-7	-15%[38.3 µM]
COc1cc(/C=C2\C(=O)NC(=O)N(c3ccccc3)C2=O)cc(OC)c1O	12%	32µM*	-5%	18	?	17%[38.3 µM]
CCN(CC)C(=O)c1ccc(NC(=O)c2cccc(C(F)(F)F)c2)cc1	/	/	/	/	/	13%
Clc1ccc(N2C[C@H]3CC[C@@H](C2)N3)nn1	-2%	/	-10%	/	6	/
CN(C)c1ccc(P(=O)(Nc2ccc([N+](=O)[O-])cc2)N2CCOCC2)c(NC(=O)c2cccs2)c1 (stereo unspecified)	/	?	-2%	-80*	1	8%
FC(F)(F)c1nc2ccc(SSc3ccc4nc(C(F)(F)F)[nH]c4c3)cc2[nH]1	-23%[11.4 µM]	4µM*	-1%[11.4 µM]	/	/	-3%
CCOC(=O)c1c(/N=C/c2c(O)n(-c3ccccc3F)c(=S)[nH]c2=O)sc2c1CCCC2	-17%	22µM*	-12%	?	3	26%[38.3 µM]
C=CCN1C(=O)c2ccccc2Sc2ccc(C(=O)N3CCC4(CC3)OCCO4)cc21	/	-3%	6%	36	4	0%[38.3 µM]
Cc1nc2c(=O)n(C)c(=O)nc-2n(C)n1	/	-18%	-17%	-93*	11	21%
Cc1cc(/C=C2\C(=O)NC(=O)N(Cc3ccccc3Cl)C2=O)c(C)n1-c1ccc(C(=O)O)cc1	/	/	/	/	/	-1%
O=c1[nH]c(=O)n(Cc2ccc(F)cc2)c(O)c1C=NCc1cccnc1	1%	16µM*	-6%	?	4	2%[38.3 µM]
Cc1cc(Cl)ccc1O	-3%	-3%	-2%	/	/	9%
CN(C)C=O	-5%	0%	0%	/	/	?
COc1cc2cc(c1Cl)N(C)C(=O)C[C@H](OC(=O)C(C)C)[C@]1(C)O[C@@H]1[C@@H](C)[C@H]1C[C@](O)(NC(=O)O1)[C@@H](OC)/C=C\C=C(\C)C2	-4%[11.4 µM]	-4%	0%[11.4 µM]	/	/	8%
FC(F)(F)c1ccc2c(c1)ncn2C1CCN(Cc2nnnn2C2CCCCC2)CC1	38%	?	-21%	-100*	12	15%[38.3 µM]
O=C(Cc1ccccc1)Oc1cccc(N2C(=O)CCC2=O)c1	-6%	-8%	4%	-100*	-2	12%[38.3 µM]
SMILES	ALOX15B inhib	HPGD block	12-hLO inh	PNC assembly inh	IMPase cell inh	IMPase Li inh
CCN(CC)CCOC(=O)c1ccc(N=Cc2c(O)[nH]c(=O)[nH]c2=O)cc1	-11%	-10%	-3%	-11	-10	10%[38.3 µM]
CCN(CC)CCN=Cc1c(O)n(Cc2ccccc2)c(=O)[nH]c1=O	5%	35µM*	17%	41	1	25%[38.3 µM]
C=C(Cl)CCl	-4%	-2%	-3%	/	/	-11%
CC(C)C(=O)CP(=O)(O)O	8%[11.4 µM]	-10%	-1%[11.4 µM]	/	/	-2%
N#CC(C#N)=Cc1ccc([N+](=O)[O-])c(O)c1	-17%[0.0915 µM]	16µM*	-6%[0.00818 µM]	/	2	12%
CCOC(=O)c1c(/N=C/c2c(O)n(-c3ccc(F)cc3)c(=S)[nH]c2=O)sc2c1CCCC2	-11%	0%	-3%	-11	7	-15%[38.3 µM]
O=c1c2ccccc2nc(CNCc2ccco2)n1-c1ccc(F)cc1	/	-5%	1%	-83*	/	6%
COc1ccc(C2NCc3ccc4c(c3-n3cccc32)OCO4)cc1O (stereo unspecified)	8%[2.29 µM]	-12%	-8%	-108*	3	7%[38.3 µM]
CN(C)[C@@H]1C(=O)C(C(N)=O)=C(O)[C@]2(O)C(=O)C3=C(O)c4c(O)ccc(Cl)c4[C@](C)(O)[C@H]3C[C@@H]12	1%[25.6 µM]	-4%	-6%[25.6 µM]	/	-10[20.6 µM]	-3%
O=C(c1ccccc1)[C@H]1[C@H](c2ccccc2[N+](=O)[O-])N1C1CCCCC1 (stereo partly specified)	-5%[11.4 µM]	-20%	1%[11.4 µM]	/	/	-1%
COc1ccccc1N1C(=O)NC(=O)/C(=C/c2ccc3c(c2)Cc2ccccc2-3)C1=O	/	?	-8%	14	/	-6%
CN(C)C1C(=O)C(C(N)=O)=C(O)[C@@]2(O)C(=O)C3=C(O)c4c(O)cccc4[C@@](C)(O)C3CC12 (stereo partly specified)	2%	-21%	-2%	/	/	4µM*
CC(ON1CC1(C(F)(F)F)C(F)(F)F)(C(N)=O)C(N)=O (stereo unspecified)	/	-5%	0%	-93*	/	-2%
CC(=O)Nc1ccccc1C(=O)OCc1cccc(F)c1	/	/	/	/	/	5%
COc1cc2c(cc1OC)[C@@]13CCN4CC5=CCO[C@H](CC(=O)O)[C@@H]([C@H]1N2)[C@H]5C[C@H]43	-5%[11.4 µM]	-11%	4%[11.4 µM]	/	/	3%
CCC1(CCSC(=N)N)C(=O)NC(=O)NC1=O	0%[11.4 µM]	-5%	-1%[11.4 µM]	/	/	-2%
C=C(C)C(=O)OCC1CO1 (stereo unspecified)	-4%	-9%	3%	/	/	6%
COc1ccc(-n2c(Cc3ccccc3)nc3ccccc3c2=O)cc1	/	/	/	/	/	12%
O=C(O)[C@@H](O)[C@@H](O)C1[O][Sb][O][C@@H]1CO (stereo partly specified)	/	-12%	/	/	/	-3%
CCC(C)N1C(=O)/C(=C\c2cnc(N(C)C)nc2)C(=O)NC1=S (stereo unspecified)	/	/	/	/	/	10%
CC1(C)N=C(N)N=C(N)N1c1cccc(C(=O)Nc2ccc(S(=O)(=O)F)cc2)c1	17%[11.4 µM]	-3%	7%[11.4 µM]	/	/	0%
CSc1ccc(CNC2CN3CCC2CC3)cc1 (stereo unspecified)	18%	-2%	9%	-106*	-2	31%[38.3 µM]
[Cl-].[Cl-].[Hg+2]	0.79µM*	0.1µM*	5µM*	/	/	28%
NCCP(=O)(O)O	-12%[11.4 µM]	-3%	0%[11.4 µM]	/	/	-12%
